Screens: PubChem, National Center for Advancing Translational Sciences (NCATS)
Only some compounds are listed: those with a hit (about 1.1% of all), similar ones and a draw of the others.
TbPYK inhibitor: qHTS of Trypanosoma Brucei Inhibitors; AID 624173, 2012; 410,000 compounds, 0.12% hits; TbPYK enzyme, Kinase-Glo Plus ATP luminescence, 45 min; Potency, µM (doses to about 76.8 µM), for inactives: at the top dose activity, negative = inhibition, usual class: inhibitors; pyruvate kinase (Trypanosoma brucei), Q57TT1; also: % is scaled to controls: 0 for no effect and ±100 for the full control effect; nearly all actives have a fitted effect of over 50% in size
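Readout: single end-point luminescence (Kinase-Glo Plus, 10 min). Reaction conditions were TbPYK/substrate plus 130 uM ADP, 45 min at RT, pH 7.2 TEA buffer. No-enzyme wells served as controls, and data were normalized before concentration-response fitting.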
LmPK inh: qHTS Assay for Inhibitors of Leishmania Mexicana Pyruvate Kinase (LmPK). Q27686. purified LmPK, Kinase-Glo ATP luminescence, 1 h. Potency, µM (series often up to 57.5 µM), for inactives: top-dose activity change, negative = inhibition, usual class: inhibitors. 290,000 compounds, 0.37% hits. AID 1721, 2009; also: % is scaled to controls: 0 for no effect and ±100 for the full control effect
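Kinase-Glo luminescence read after 1 h RT reaction of 0.1 nM LmPK with 0.5 mM PEP and 0.1 mM ADP. Activity scaled between uninhibited and enzyme-free controls.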
SARS PLpro yeast: qHTS of Yeast-based Assay for SARS-CoV PLP | S. cerevisiae expressing SARS-CoV PLpro, growth rescue | Potency, µM (doses to about 32.9 µM), for inactives: at the highest dose activity, positive = growth rescue, most hits filed as activators | 330,000 compounds, 0.19% hits; calls by dose curve; also: 0% is about no effect; nearly all actives have a fitted effect of over 55% in size
RE007 growth inh: qHTS Assay for Inhibitors of the HIV-1 protein Vpr; S. pombe RE007 Vpr strain, BacTiter-Glo ATP luminescence, 24 h; Potency, µM (top dose mostly 92.2 µM), for the others: at the top dose activity change, negative = less growth, most hits filed as inhibitors; 360,000 compounds, 0.21% hits; AID 651644, 2012; active = well fitted falling curve with a large enough effect; inconclusive = small, poorly fitted or top-dose-only effect; inactive = no such curve, though single readings can be large or run the other way; also: % is scaled to controls: 0 for no effect and ±100 for the full control effect; nearly all actives have a fitted effect of over 50% in size
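Fission yeast strain RE007, carrying one chromosomally integrated HIV-1 vpr copy, was seeded at OD 0.01 in PMG+AL medium with 23 nL pinned compound. After 24 h at 30 °C and 99% humidity, viability was read by BacTiter-Glo luminescence.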
Giardia FBPA inh-1: qHTS Assay for Inhibitors of Fructose-1,6-bisphosphate Aldolase from Giardia Lamblia; 290,000 compounds, 0.71% hits; purified Giardia FBPA; Potency, µM (highest dose often 59.6 µM), for inactives: at the highest dose activity, negative = inhibition, usual class: inhibitors; AID 2451, 2010; also: % is scaled to controls: 0 for no effect and ±100 for the full control effect; nearly all actives have a fitted effect of over 55% in size
Target sequence (A8B2U2 whole entry, looked up): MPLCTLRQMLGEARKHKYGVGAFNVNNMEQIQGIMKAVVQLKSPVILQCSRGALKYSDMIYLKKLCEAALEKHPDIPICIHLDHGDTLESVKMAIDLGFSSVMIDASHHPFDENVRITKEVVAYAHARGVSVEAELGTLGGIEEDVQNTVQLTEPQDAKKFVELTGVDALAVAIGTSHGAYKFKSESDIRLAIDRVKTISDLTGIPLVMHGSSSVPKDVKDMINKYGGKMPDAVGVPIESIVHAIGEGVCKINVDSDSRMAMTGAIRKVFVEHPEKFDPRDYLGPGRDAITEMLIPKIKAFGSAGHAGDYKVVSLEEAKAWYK
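Giardia FBPA (40 nM reagent) was preincubated 10 min at RT with compound (up to 57.5 uM final), then substrate plus GAPDH/TPI/NAD/arsenate coupling system with diaphorase/resazurin was added; resorufin fluorescence (525/598 nm) was read after 20 min.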
Giardia growth: qHTS Assay for Inhibitors of Fructose-1,6-bisphosphate Aldolase from Giardia Lamblia: Giardia lamblia growth inhibition. shares compounds with Giardia FBPA inh-1. Giardia lamblia trophozoite growth inhibition. 1,500 compounds, 5% hits. AID 2785, 2010. Potency, µM (doses to about 57.5 µM), without a hit: top-dose activity change, negative = inhibition, hits mostly inhibitors;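 also: trophozoites exposed to compound for 48 h at 37 °C; % is scaled to controls: 0 for no effect and ±100 for the full control effect; nearly all actives have a fitted effect of over 70% in size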
Mammal cell tox: qHTS Assay for Inhibitors of Fructose-1,6-bisphosphate Aldolase from Giardia Lamblia: Mammalian cellular toxicity; mammalian cell viability counter-screen, qHTS; shares compounds with Giardia FBPA inh-1; Potency, µM (doses to about 57.5 µM), for inactives: top-dose viability change, negative = toxicity, actives largely listed as inhibitors; AID 2786, 2010; 1,500 compounds, 4% hits;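 also: Chinese hamster ovary cells used as mammalian cytotoxicity surrogate; viability measured as cellular ATP by luminescence; compound exposure lasted 48 h before reading; % is scaled to controls: 0 for no effect and ±100 for the full control effect; nearly all actives have a fitted effect of over 60% in size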
Giardia FBPA inh-2: qHTS Assay for Inhibitors of Fructose-1,6-bisphosphate Aldolase from Giardia Lamblia: Primary screen confirmation; shares compounds with Giardia FBPA inh-1; purified Giardia aldolase enzyme activity, qHTS; Potency, µM (series often up to 57.5 µM), for inactives: at the highest dose activity change, negative = inhibition, actives largely listed as inhibitors; 1,500 compounds, 5% hits; AID 2787, 2010; also: % is scaled to controls: 0 for no effect and ±100 for the full control effect; nearly all actives have a fitted effect of over 45% in size
Rabbit FBPA inh: qHTS Assay for Inhibitors of Fructose-1,6-bisphosphate Aldolase from Giardia Lamblia: Rabbit FBPA Selectivity | shares compounds with Giardia FBPA inh-1 | Rabbit muscle FBPA enzyme inhibition, selectivity counter-screen | Potency, µM (top dose mostly 57.5 µM), for inactives: at the highest dose activity, negative = inhibition, hits mostly inhibitors | 1,500 compounds, 4% hits; also: % is scaled to controls: 0 for no effect and ±100 for the full control effect; nearly all actives have a fitted effect of over 60% in size
GAPDH coupling: qHTS Assay for Inhibitors of Fructose-1,6-bisphosphate Aldolase from Giardia Lamblia: Coupling assay counterscreen confirmation | Potency, µM (top dose mostly 57.5 µM), inactives show top-dose activity change, negative = inhibition, usual class: inhibitors | AID 2795, 2010 | GAPDH coupling enzyme counterscreen, biochemical, qHTS | 1,500 compounds, 6% hits | shares compounds with Giardia FBPA inh-1; also: % is scaled to controls: 0 for no effect and ±100 for the full control effect; nearly all actives have a fitted effect of over 55% in size
Starred values were filed as active, the others as inactive; [ ] = dose if it differs, or a comment. Unless noted, calls follow the shape of the dose curve; as a rule, active = well fitted curve in the direction sought with a large enough effect; inconclusive = small, poorly fitted or top-dose-only effect, or another doubt; inactive = no such curve, though single readings can be large; an effect the other way counts as inactive or inconclusive. Potency is read from the fitted curve at half-maximal effect.

What do the screens show for `O=C1CS/C(=N/N=C2C3CC4CC(C3)CC2C4)N1`?
TbPYK inhibitor: 0%; LmPK inh: 0%; SARS PLpro yeast: -11%; RE007 growth inh: 9%; Giardia FBPA inh-1: 10%

What do the screens show for `O=C(O)c1ccc(N2C(=O)/C(=C/C=C/c3ccccc3)SC2=S)cc1`?
TbPYK inhibitor: -17%; LmPK inh: 3%; SARS PLpro yeast: 0%; RE007 growth inh: -16%; Giardia FBPA inh-1: -14%

Results for O=C(O)c1ccccc1 ?
TbPYK inhibitor: -2%; SARS PLpro yeast: 4%; RE007 growth inh: 4%

Results for COc1ccc(NC2=C(c3ccc(C(F)(F)F)cc3)C(=O)c3ccccc32)cc1 ?
TbPYK inhibitor: 0%

Results for CCOC(=O)c1c(N2CCN(c3ccccc3)CC2)cc(C)nc1C ?
TbPYK inhibitor: 7%; LmPK inh: -7%; SARS PLpro yeast: -3%; RE007 growth inh: 2%; Giardia FBPA inh-1: 14µM*; Giardia growth: inconclusive; Mammal cell tox: 5%; Giardia FBPA inh-2: 1%; Rabbit FBPA inh: 8%; GAPDH coupling: -9%

What do the screens show for `CN(CCCCCCN(C)Cc1ccccc1O)Cc1ccccc1O`?
TbPYK inhibitor: 22%; LmPK inh: -7%; SARS PLpro yeast: 0%; RE007 growth inh: -16%; Giardia FBPA inh-1: 28µM*; Giardia growth: inconclusive; Mammal cell tox: -9%; Giardia FBPA inh-2: 2%; Rabbit FBPA inh: 3%; GAPDH coupling: 6%

Results for c1ccc(C2=NNC(c3ccccn3)=NN2)nc1 ?
TbPYK inhibitor: -19%; LmPK inh: -22%; SARS PLpro yeast: 0%; RE007 growth inh: -10%; Giardia FBPA inh-1: 7.9µM*; Giardia growth: inconclusive; Mammal cell tox: 0%; Giardia FBPA inh-2: -26%; Rabbit FBPA inh: -23%; GAPDH coupling: inconclusive

What do the screens show for `CCOC(=O)c1cc(CC)sc1NC(=O)COc1ccccc1C`?
TbPYK inhibitor: 1%

Results for Cc1nnc2n(C)c(=O)c3c4c(sc3n12)COC(C)(C)C4 ?
TbPYK inhibitor: 3%; RE007 growth inh: -15%

How did COc1ccc(C)cc1NC(=O)Cn1nc(N2CCN(c3ccccc3OC)CC2)ccc1=O do in these assays?
TbPYK inhibitor: -2%
